Screening results: PubChem, National Center for Advancing Translational Sciences (NCATS)
This is one part of a sample in which hits are shown more often than they occur.
APEX1 inh: blocks human APE1 abasic DNA cleavage; Potency, µM (titrated, usually from 65.8 µM), inactives show top-dose activity change, negative = inhibition, most hits filed as inhibitors; recombinant APE1, TAMRA/BHQ-2 abasic DNA cleavage fluorescence; 350,000 tested, 0.35% active; P27695;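 note: plate controls were vehicle for no effect and reference inhibitor for full effect; nearly all actives have a fitted effect of over 55% in size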
Target sequence (P27695 whole entry, looked up): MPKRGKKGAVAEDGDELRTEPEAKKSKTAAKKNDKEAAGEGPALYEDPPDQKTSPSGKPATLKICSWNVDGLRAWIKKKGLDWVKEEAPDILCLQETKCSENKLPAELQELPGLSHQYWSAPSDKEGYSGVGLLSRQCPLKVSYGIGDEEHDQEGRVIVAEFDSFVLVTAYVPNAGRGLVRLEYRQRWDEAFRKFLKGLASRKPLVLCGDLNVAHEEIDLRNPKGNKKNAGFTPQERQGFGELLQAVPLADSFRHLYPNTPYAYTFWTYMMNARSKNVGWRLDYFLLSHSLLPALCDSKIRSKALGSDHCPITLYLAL
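Activity was derived from the fluorescence gain between first and third kinetic reads (60 s intervals, ex 525/em 598 nm) after 50 nM THF-abasic TAMRA/BHQ-2 duplex was added to 0.75 nM APE1 preincubated 15 min with compound.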
L3MBTL1 inh: L3MBTL1 (human) inhibition; Q9Y468; AlphaScreen L3MBTL1–H3K9me1 peptide binding; Potency, µM (top dose mostly 57.1 µM), for inactives: at the highest dose activity, negative = inhibition, usual class: inhibitors; 230,000 tested, 0.66% active; AID 485360; note: nearly all actives have a fitted effect of over 60% in size
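First, the protein-peptide complex forms for 30 min at room temperature (L3MBTL1 50 nM, biotinylated H3K9me1 peptide 75 nM). Next, compounds are pin-transferred and incubated 30 min. Finally, AlphaScreen beads are added and read after 30 min.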
KDM4E inh: blocks human JMJD2E demethylase activity; B2RXH2; JMJD2E catalytic domain, FDH-coupled NADH fluorescence (FDH is formaldehyde dehydrogenase); Potency, µM (titrated, usually from 57.1 µM), without a hit: at the top dose activity change, negative = inhibition, usual class: inhibitors; 230,000 tested, 1.6% active; AID 2147; active = well fitted inhibition curve with a large enough effect, not every such curve was filed as active; inconclusive = small, poorly fitted or top-dose-only effect, or another doubt; inactive = no such curve, though single readings can be large or run the other way;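 note: 0% = wells with enzyme and -100% = buffer wells without enzyme; nearly all actives have a fitted effect of over 50% in size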
Target sequence (B2RXH2 1-337 limits assumed): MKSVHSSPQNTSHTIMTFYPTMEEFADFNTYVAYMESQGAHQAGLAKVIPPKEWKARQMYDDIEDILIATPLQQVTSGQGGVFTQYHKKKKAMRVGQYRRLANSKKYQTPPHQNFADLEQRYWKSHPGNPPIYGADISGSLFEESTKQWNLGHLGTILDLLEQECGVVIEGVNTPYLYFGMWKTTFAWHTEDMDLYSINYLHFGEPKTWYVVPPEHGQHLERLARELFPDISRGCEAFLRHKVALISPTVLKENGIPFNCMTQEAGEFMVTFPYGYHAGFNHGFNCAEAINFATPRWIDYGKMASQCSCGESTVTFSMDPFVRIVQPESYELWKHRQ
RECQ1 helicase: blocks DNA unwinding by human RECQ1; RECQ1 DNA unwinding, red fluorescence kinetic read; 240,000 tested, 0.54% active; AID 2549; Potency, µM (titrated, usually from 57.3 µM), inactives show at the highest dose activity, negative = inhibition, hits mostly inhibitors; P46063;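 note: plate controls were vehicle for no effect and no enzyme for full effect; nearly all actives have a fitted effect of over 30% in size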
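50 nM RECQ1T1 preincubated 15 min with compound in Tris pH 8.0 buffer with MgCl2, DTT, Tween-20 and 2.5 ug/ml poly(dI-dC); started with 200 nM TAMRA/BHQ-2 forked duplex and 2 mM ATP. Unwinding read as fluorescence (525/598 nm), two reads 2 h apart.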
BLM helicase inh: Bloom syndrome helicase (human) inhibition | AID 2528 | Potency, µM (series often up to 56.1 µM), for inactives: at the highest dose activity change, negative = inhibition, most hits filed as inhibitors | 350,000 tested, 0.2% active | P54132 | recombinant BLM DNA unwinding, fluorescence dequenching;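 note: plate controls were vehicle for no effect and no enzyme for full effect; nearly all actives have a fitted effect of over 35% in size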
TDP1 block: inhibitors of human tyrosyl-DNA phosphodiesterase TDP1. recombinant TDP1, AlphaScreen DNA substrate cleavage. Potency, µM (titrated, usually from 130 µM), for the others: at the highest dose activity change, negative = inhibition, actives largely listed as inhibitors. 350,000 tested, 0.28% active; note: nearly all actives have a fitted effect of over 40% in size
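Enzyme-compound mixtures sat 15 min at room temperature, followed by a 5 min reaction with 15 nM final substrate and 10 min with AlphaScreen beads. Recombinant human Tdp1 was used at 1 nM final.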
Numbers without * were called inactive; i = inactive; ? = inconclusive; · = no result given; ! = a repeat was not active; [ ] = dose if it differs, or a comment. Unless noted, calls come from the whole dose curve; as a rule, active = well fitted curve in the direction sought with a large enough effect; inconclusive = small, poorly fitted or top-dose-only effect, or another doubt; inactive = no such curve, though single readings can be large; an effect the other way counts as inactive or inconclusive. Unless noted, % is set by controls: 0 for no effect and ±100 for the full control effect; potency is the fitted concentration of half-maximal effect.

SMILES	APEX1 inh	L3MBTL1 inh	KDM4E inh	RECQ1 helicase	BLM helicase inh	TDP1 block
Oc1cc(Nc2cccnc2)cc2cccnc12	25%	32µM*	·	·	·	5%
CC(C)[C@H]1c2ccc(F)cc2CC[C@@]1(CCN(C)CCCc1nc2ccccc2[nH]1)OC(=O)C1CC1	-6%	·	·	i	-3%	12%
CN(C)c1ccc(N=Nc2ccccc2C(=O)OCC(=O)Nc2ccccc2C(F)(F)F)cc1	-6%	25µM*	0%	-7%	-11%	12%
CCNc1nc(NCC)n2c(SCC(=O)Nc3ccc(OC(F)F)cc3)nnc2n1	11µM*	?	·	·	·	·
O=[N+]([O-])c1ccccc1-c1ccc(/C=N/n2cnnc2)o1	-14%	-2%	6%	-1%	1%	-8%
CCOc1ccc(C(NC(=O)CC)c2c(O)ccc3ccccc23)cc1 (centres undefined)	-18%	1%	·	·	-8%	3%
CCOc1ccc(N=Cc2c(C)[nH]n(-c3nc4ccccc4[nH]3)c2=O)cc1	1%	-13%	?	-2%	-27%	50µM*
O=C(O)C(O)c1ccco1 (centres undefined)	2%	5µM*	9%	-11%	?	3%
COc1ccc(C)cc1NC(=O)C(OC(=O)CNC(=O)c1ccccc1)c1ccccc1 (centres undefined)	·	·	·	·	·	126µM*
O=C(CCCC(=O)Nc1cccc(Br)c1)N/N=C/c1cc([N+](=O)[O-])ccc1O	5%	·	·	·	-18%	1%
Cc1cc2oc(C(=O)Nc3cccc(-c4nc5ccccc5o4)c3)c(C)c2cc1C	·	·	·	·	1%	-4%
CC(C)(C)C(=O)c1sc2nc(-c3cccs3)cc(C(F)(F)F)c2c1N	0%	49%	6.3µM*	-9%	-13%	6%
Cc1c(Cl)cccc1NC(=O)CCS(=O)(=O)c1ccc2c(c1)CC(C)N2C(=O)C1CC1 (centres undefined)	·	·	·	·	0%	-3%
COc1ccc(NC(=O)CN2C(=O)S/C(=C/c3cccn3-c3ccc(C(=O)O)cc3)C2=O)cc1	1.7µM*	·	·	·	?	20µM*
CC(c1ccco1)N(C)c1ncnc2ccc(-c3ccc4c(c3)OCO4)cc12 (centres undefined)	·	·	·	·	·	1%
CCN(CC)c1ccc(/C=C2/SC(=O)N(C(C)C)C2=O)o1	-12%	-1%	-15%	i	-3%	0%
Fc1ccc(N2CCN(c3nc(CN4CCOCC4)nc4scc(-c5ccccc5)c34)CC2)cc1	-8%	16µM*	-9%	-10%	-11%	9%
CC1=C(C(=O)N2CCOCC2)C(c2cccs2)NC(=O)N1 (centres undefined)	-7%	-9%	-9%	0%	-2%	-2%
CS(=O)(=O)N1CCN(c2nc(-c3cccs3)nc3ccccc23)CC1	·	·	·	·	·	2%
C1CCOC1	5%	·	·	8%	·	12%
CCOCCCNC(=O)c1cnc2sc(N3CCCCCC3)nn2c1=O	·	·	·	·	1%	5%
CC[n+]1c(S(=O)(=O)[O-])ccc2ccc(C)cc21	24%	0%	?	i	-1%	1%
O=C1C=C(NCCO)C(=O)c2cnccc21	?	·	-26%	-4%	?	3%
CCOC(=O)CNC(=O)O[C@@H]1Cc2cc(OC)ccc2O[C@H]1c1cccc(OC)c1	1%	·	3%	-1%	4%	4%
CCOC(=O)c1ccc(NC(=O)CSc2cn(CC(=O)N3CCCC3)c3ccccc23)cc1	·	·	·	·	-15%	3%
SMILES	APEX1 inh	L3MBTL1 inh	KDM4E inh	RECQ1 helicase	BLM helicase inh	TDP1 block
O=C1C2C3C=CC(CNS(=O)(=O)c4ccccc4[N+](=O)[O-])(O3)C2C(=O)N1c1ccccc1 (centres undefined)	?	0%	2%	i	0%	8%
Cc1ccc(CC(=O)CCc2ccccc2)cc1	28%	53%	·	·	·	79µM*
Cc1c(NC(=S)N/N=C/c2cc([N+](=O)[O-])ccc2O)c(=O)n(-c2ccccc2)n1C	0%	32µM*	8.9µM*	i	-21%	9%
CC(=O)Nc1ccc(S(=O)(=O)N2CCN(S(=O)(=O)c3ccc4c(c3)OCCO4)CC2)cc1	·	·	·	·	·	1%
Cc1cc(C(=O)N/N=C/c2cccc([N+](=O)[O-])c2)c2ccccc2n1	-7%	1%	-6%	?	-1%	3%
CCCSc1nnc(NC(=O)CSc2sc3c(O)cc(=O)[nH]c3c2C#N)s1	64%[12.4 µM]	·	·	·	22µM*	0%
CCc1ccccc1NC(=O)Nc1ccc2c(c1)N(CC)C(=O)c1ccccc1S2	·	·	·	·	-1%	6%
O=C(Cc1cccs1)OCC(=O)c1ccco1	28µM*	?	-15%	-21%	0%	·
Cc1cc(C(=O)COC(=O)c2ccco2)c(C)n1Cc1ccco1	?	·	4%	-14%	-13%	-14%
Cc1ccc(C=C2C(=O)c3ccccc3C2=O)o1	?	?	-1%	-29%	-16%	0%
CCN(c1ccccc1)S(=O)(=O)c1ccc(Cl)c(NC(=O)COC(=O)c2cc(O)c3ccccc3c2O)c1	-19%	·	8.9µM*	i	-17%	9%
Cc1[nH]c2ccc(C(C)C)cc2c1CC(=O)O	15%	·	?	-14%	-5%	·
COC(=O)c1c(OC)cc2c(c1C)Oc1c(Cl)c(O)c(Cl)c(C)c1C(=O)O2	0%	·	-5%	-11%	-15%	16%[56.1 µM]
COc1cc(CNC(=O)c2cnc(C)cn2)cc(OC)c1	6%	0%	·	·	-8%	·
CCOC(=O)C1=C(CSc2nc(-c3ccccc3)ccc2C#N)OC(N)=C(C#N)C1c1ccccc1 (centres undefined)	-2%	·	2%	22µM*	-17%	6%
CCOC(=O)C1=C(C)N=C2c3ccccc3C(=O)C2C1c1ccc(C)cc1 (centres undefined)	-1%	18%	32µM*	-6%	-15%	3%
C/C(=N\Nc1ccc2nncn2n1)c1ccccn1	2%	25µM*	10µM*	-3%	2%	8%
O=c1/c(=C\c2cc([N+](=O)[O-])cc([N+](=O)[O-])c2O)sc2nc3ccccc3n12	35µM*	·	?	14µM*	-6%	3%
CN(C)c1ccc(P(=O)(OCc2ccccc2)C(O)c2ccncc2)cc1 (centres undefined)	20%	-3%	20µM*	7%	-4%	4%
O=[N+]([O-])c1cc(/C=N/N/C(=N/c2ccccn2)c2ccccn2)ccc1O	-1%	?	18µM*	3%	0%	8%
CCN(CC)c1ccc(NC2=C(Cl)C(=O)c3ccccc3C2=O)cc1	-2%	?	7.1µM*	-2%	-19%	11%
